The values below come from ChEMBL document CHEMBL3988442, “University of Dundee, Small-Polar-MMV Screening Library” (2021).

Each structure is given as a SMILES string. For part of these data: Measured potencies and affinities stand elsewhere.

What all share (parameters): scale not given: direction of the effect not stated beside the values
In experiment [1] the target is Protein translocase subunit SecA (Escherichia coli (strain K12)) (UniProt P10408). The experiment can be described thus: Assay to Identify E. coli SecA ATPase Inhibitors. In kind it is functional. To be noted: 30 µM.
Sequence of Protein translocase subunit SecA (Escherichia coli (strain K12)) (P10408 whole entry): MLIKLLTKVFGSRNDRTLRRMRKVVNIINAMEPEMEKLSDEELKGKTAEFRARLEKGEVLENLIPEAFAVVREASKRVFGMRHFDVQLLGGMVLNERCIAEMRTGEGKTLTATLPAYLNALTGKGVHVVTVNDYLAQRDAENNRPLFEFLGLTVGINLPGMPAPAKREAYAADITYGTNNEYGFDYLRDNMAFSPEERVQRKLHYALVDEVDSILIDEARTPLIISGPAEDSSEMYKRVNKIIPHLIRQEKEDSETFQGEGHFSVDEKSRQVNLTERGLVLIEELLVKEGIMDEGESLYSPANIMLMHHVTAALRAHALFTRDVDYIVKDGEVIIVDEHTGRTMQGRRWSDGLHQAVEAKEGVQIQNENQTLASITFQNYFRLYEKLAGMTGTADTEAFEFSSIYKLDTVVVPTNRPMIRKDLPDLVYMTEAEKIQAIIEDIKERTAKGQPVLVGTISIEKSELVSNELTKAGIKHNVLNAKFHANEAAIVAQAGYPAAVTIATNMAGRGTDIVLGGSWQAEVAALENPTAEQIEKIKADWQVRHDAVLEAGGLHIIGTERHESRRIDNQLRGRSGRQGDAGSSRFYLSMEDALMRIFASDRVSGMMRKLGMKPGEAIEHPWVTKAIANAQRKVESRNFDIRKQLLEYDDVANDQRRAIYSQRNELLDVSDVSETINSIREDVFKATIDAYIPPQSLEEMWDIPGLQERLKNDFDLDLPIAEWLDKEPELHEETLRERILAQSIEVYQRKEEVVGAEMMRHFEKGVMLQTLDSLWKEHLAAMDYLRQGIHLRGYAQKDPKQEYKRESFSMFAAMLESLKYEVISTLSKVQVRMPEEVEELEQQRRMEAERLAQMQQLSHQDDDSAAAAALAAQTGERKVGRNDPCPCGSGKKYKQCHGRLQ
Experiment [2] has as its target T1, Ubiquitin-activating enzyme e1, putative (Leishmania donovani (strain BPK282A1)) (UniProt E9BSI1).
T1 sequence (whole entry): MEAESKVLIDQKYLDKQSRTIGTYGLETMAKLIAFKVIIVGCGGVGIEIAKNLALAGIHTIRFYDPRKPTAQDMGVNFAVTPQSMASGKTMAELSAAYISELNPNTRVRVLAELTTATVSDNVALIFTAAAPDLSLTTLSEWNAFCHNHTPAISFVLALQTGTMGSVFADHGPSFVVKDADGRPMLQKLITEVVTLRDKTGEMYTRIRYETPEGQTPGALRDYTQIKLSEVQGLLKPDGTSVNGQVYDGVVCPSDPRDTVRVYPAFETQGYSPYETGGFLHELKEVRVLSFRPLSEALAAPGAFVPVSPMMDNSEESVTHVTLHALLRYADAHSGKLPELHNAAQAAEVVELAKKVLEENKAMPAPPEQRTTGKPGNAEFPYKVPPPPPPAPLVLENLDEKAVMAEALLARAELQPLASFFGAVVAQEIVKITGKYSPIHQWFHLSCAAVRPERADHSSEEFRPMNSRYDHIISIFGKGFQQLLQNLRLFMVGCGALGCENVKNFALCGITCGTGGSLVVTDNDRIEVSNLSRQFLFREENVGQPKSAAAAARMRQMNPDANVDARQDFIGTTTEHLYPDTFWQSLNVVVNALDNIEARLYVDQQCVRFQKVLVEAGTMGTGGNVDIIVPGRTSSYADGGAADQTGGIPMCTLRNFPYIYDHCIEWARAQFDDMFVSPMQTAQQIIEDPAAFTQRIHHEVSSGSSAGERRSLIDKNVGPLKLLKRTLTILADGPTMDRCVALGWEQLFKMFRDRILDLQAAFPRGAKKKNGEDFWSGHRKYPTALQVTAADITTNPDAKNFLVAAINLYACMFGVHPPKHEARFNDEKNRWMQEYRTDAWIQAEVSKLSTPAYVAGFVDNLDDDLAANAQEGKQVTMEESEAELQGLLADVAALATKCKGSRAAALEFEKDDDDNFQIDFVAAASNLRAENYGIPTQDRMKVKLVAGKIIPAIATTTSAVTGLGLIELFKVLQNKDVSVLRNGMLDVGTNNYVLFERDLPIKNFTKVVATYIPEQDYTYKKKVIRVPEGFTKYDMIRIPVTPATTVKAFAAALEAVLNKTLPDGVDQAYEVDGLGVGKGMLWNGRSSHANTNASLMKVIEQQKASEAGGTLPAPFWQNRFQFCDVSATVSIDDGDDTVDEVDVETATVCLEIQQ
The experiment can be described thus: Leishmania donovani Ubiquitin Activating Enzyme (LdE1). In kind it is functional. To be noted: 30 µM.

Experiment [3] addresses Sialic acid-binding Ig-like lectin 9 (Homo sapiens) (UniProt Q9Y336). The experiment can be described thus: Hs-Siglec9 ALPHAscreen SOP 20170721. To be noted: 10 µM. Background: In Alpha technology, singlet oxygen from a donor bead excites a nearby acceptor bead.
Another experiment relates to Trypanosoma cruzi. The experiment can be described thus: Trypanosoma cruzi phosphomannomutase and mannose-1-phosphate guanylyltransferase assay. In kind it is functional. To be noted: 10 µM.
In experiment [4] the target is T2, Arginase-2, mitochondrial (Homo sapiens) (UniProt P78540).
T2 sequence (whole entry): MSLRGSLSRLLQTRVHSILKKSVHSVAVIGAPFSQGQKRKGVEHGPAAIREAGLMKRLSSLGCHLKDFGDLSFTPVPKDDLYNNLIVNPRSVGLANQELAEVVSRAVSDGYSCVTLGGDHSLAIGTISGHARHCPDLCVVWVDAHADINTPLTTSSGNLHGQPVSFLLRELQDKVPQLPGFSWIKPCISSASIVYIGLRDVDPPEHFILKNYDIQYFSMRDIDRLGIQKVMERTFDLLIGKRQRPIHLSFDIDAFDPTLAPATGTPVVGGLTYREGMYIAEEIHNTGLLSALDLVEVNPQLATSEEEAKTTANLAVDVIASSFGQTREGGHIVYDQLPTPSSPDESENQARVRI
The experiment can be described thus: in vitro enzyme assay to detect the production of urea directly proportional to the activity of Arginase II. Note: in the data most compounds retested in dose-response had high values. To be noted: 33.3 µM. The class given is functional.

The target of experiment [5] is T3, Proteasome subunit beta (Trypanosoma cruzi) (UniProt O96673).
T3 sequence (whole entry): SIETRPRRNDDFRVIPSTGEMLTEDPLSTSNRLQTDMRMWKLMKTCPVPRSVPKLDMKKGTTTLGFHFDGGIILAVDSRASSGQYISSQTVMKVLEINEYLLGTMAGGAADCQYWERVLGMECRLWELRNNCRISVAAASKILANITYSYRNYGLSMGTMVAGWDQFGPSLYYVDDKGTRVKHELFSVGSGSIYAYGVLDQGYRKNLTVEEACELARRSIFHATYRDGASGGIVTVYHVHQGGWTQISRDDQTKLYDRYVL
The experiment is described as follows: Trypanosoma cruzi proteasome chymotrypsin-like activity (TcProtChymo) assay. Note: in the data most compounds retested in dose-response had high values. In kind it is functional. To be noted: 9.37 µM.

For the next experiment, the species on record is Homo sapiens. The experiment is described as follows: To identify inhibition of the IFN signalling (Jak-Stat) pathway via expression of an eGFP reporter gene under the control of an IFN-stimulated response element (ISRE) containing MxA promoter. In kind it is functional. To be noted: 30 µM.
In experiment [6] the target is T4, Tyrosyl-tRNA synthetase, putative (Trypanosoma cruzi (strain CL Brener)) (UniProt Q4DSP6).
T4 sequence (whole entry): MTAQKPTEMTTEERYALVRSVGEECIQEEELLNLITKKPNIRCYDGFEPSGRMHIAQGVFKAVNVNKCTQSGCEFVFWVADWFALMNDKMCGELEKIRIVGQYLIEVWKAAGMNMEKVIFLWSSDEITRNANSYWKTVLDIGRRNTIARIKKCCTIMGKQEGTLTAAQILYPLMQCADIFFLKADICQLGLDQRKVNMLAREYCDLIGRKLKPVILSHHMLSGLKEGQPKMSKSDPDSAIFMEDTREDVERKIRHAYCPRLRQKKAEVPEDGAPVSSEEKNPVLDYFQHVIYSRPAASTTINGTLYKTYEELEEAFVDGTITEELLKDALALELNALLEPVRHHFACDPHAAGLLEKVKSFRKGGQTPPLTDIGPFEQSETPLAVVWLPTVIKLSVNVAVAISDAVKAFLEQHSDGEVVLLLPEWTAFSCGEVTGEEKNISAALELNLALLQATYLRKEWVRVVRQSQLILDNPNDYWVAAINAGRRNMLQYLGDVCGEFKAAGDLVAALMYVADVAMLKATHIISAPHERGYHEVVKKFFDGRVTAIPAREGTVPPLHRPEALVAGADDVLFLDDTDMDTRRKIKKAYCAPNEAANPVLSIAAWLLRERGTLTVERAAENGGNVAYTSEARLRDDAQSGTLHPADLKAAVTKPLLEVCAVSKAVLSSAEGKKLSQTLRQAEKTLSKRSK
The experiment can be described thus: Trypanosoma cruzi tyrosyl tRNA synthetase (TcYRS) _High Tyrosine SOP. Note: in the data most compounds retested in dose-response had high values. To be noted: 30 µM. In kind it is functional.

In experiment [7] the target is T4, Tyrosyl-tRNA synthetase, putative (Trypanosoma cruzi (strain CL Brener)). The experiment can be described thus: Trypanosoma cruzi tyrosyl tRNA synthetase (TcYRS) SOP. In kind it is functional. To be noted: 30 µM.
Experiment [8] deals with Chromo domain-containing protein 1 (Saccharomyces cerevisiae (strain ATCC 204508 / S288c) (Baker's yeast)) (UniProt P32657). The experiment is described as follows: ScCHD-1 Enzyme Inhibition Assay. Note: in the data most compounds retested in dose-response had high values. In kind it is functional. To be noted: 30 µM.
Sequence of Chromo domain-containing protein 1 (Saccharomyces cerevisiae (strain ATCC 204508 / S288c) (Baker's yeast)) (P32657 whole entry, the tested form may be a part): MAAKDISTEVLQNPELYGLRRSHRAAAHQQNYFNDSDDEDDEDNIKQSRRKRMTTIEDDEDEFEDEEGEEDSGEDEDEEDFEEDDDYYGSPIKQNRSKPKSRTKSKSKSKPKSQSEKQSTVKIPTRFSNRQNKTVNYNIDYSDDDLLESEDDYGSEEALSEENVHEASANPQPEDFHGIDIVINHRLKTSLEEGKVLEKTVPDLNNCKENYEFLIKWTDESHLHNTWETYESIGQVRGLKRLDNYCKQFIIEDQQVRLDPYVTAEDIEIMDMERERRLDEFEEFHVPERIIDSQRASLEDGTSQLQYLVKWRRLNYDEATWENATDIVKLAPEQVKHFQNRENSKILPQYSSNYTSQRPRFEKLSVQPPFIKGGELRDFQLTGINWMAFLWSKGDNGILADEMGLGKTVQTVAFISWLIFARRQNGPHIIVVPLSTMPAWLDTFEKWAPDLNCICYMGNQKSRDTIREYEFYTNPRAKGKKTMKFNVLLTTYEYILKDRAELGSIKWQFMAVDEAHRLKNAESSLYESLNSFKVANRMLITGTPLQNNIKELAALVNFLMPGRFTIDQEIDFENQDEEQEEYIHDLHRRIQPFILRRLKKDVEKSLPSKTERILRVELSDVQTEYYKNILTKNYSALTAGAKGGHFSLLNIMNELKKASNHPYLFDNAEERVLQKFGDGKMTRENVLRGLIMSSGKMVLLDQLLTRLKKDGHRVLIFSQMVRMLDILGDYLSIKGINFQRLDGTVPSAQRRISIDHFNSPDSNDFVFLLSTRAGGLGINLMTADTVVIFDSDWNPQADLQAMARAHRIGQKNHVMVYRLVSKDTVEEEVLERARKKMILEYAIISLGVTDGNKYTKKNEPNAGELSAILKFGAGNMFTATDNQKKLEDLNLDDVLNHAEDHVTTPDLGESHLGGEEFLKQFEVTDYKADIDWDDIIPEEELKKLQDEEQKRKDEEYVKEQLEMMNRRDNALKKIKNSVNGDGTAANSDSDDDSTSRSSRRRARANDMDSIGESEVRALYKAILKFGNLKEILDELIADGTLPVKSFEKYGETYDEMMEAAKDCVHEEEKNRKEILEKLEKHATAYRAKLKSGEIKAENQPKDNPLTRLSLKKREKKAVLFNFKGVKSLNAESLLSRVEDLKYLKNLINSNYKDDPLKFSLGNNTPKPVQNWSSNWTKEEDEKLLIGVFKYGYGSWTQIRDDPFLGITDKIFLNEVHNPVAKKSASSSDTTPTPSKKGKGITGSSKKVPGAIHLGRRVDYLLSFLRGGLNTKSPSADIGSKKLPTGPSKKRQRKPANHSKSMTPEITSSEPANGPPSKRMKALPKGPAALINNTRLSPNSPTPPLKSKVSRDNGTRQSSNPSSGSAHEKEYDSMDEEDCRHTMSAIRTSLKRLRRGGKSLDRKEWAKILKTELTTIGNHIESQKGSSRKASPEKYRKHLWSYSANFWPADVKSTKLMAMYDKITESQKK

Sequence of Sialic acid-binding Ig-like lectin 9 (Homo sapiens) (Q9Y336 whole entry): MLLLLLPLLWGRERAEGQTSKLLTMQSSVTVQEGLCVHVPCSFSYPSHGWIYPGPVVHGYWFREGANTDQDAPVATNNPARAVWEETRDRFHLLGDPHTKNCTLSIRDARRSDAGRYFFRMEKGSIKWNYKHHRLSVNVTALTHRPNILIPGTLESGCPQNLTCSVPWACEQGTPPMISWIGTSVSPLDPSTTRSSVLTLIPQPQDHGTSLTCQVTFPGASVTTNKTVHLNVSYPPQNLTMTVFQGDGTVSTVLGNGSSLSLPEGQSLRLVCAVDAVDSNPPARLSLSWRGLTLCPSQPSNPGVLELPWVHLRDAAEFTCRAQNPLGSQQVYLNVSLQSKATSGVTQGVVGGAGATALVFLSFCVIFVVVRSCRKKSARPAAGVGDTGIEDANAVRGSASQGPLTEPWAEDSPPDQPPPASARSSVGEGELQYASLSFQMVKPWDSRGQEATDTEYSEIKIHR

For `Cc1ccc(NC2CCN(C(=O)c3cnc(C)s3)CC2)nn1`, the Percent Effect in [1] was -3.62%; in [2], 10.7%; in experiment [3], -0.486%; in the experiment on Trypanosoma cruzi, -3.01%; in [4] it was 0.887%; in experiment [5], -0.594%. The Percent Effect in the experiment filed under Homo sapiens was 15.9%; in experiment [6], 5.79%; in [7], 12.8%; in [8], -6.74%.
As for `CN(C)S(=O)(=O)N1CC[C@]2(C[C@H](Oc3cccnc3)CO2)C1`, the Percent Effect in experiment [1] was -2.88%; in experiment [2], 14.3%; in [3], -1.9%; in the experiment with Trypanosoma cruzi it was 1.66%; in [4], 8.91%; in experiment [5], 23.7%. The Percent Effect in the experiment listed under Homo sapiens was 1.15%; in [6], 11.1%; in experiment [7] it was 15.4%; in experiment [8] it was -4.29%.
On to `CCN(CC)C1CCN(C(=O)NCc2nncn2CC)CC1`, for which the Percent Effect is -3.6% in [1]; 13.3% in [2]; -2.94% in experiment [3]; 3.41% in the experiment with Trypanosoma cruzi; 3.55% in experiment [4]; 12% in [5]. The Percent Effect in the experiment listed under Homo sapiens was 21.2%; in experiment [6] it was 0.526%; in [7], 7.69%; in experiment [8], -11.2%.
Turning to `Cc1ccc(C(CNC(=O)NCc2cc[nH]n2)N2CCOCC2)o1` (stereo not given), the Percent Effect in [1] was -3.05%; in experiment [2], 12.8%; in experiment [3] it was -4.81%; in the experiment on Trypanosoma cruzi it was -4.04%; in experiment [4], 0.82%; in experiment [5], 14.1%. The Percent Effect in the experiment listed under Homo sapiens is 24.3%; in [6], 2.39%; in [7], 10.8%; in experiment [8], -3.31%.
Take `O=C(c1cccnc1)N1CCn2nnc(COc3cccnc3)c2C1`: the Percent Effect in experiment [1] is -4.23%; in experiment [2], 1.3%; in experiment [3] it was -1.59%; with Trypanosoma cruzi, -6.13%; in experiment [4], 4.45%; in [5], 14%. Moreover, the Percent Effect in the experiment filed under Homo sapiens was -1.63%; in experiment [6], 7.89%; in [7], 7.69%; in experiment [8], 2.46%.
`Cc1nc(COC[C@@H]2CCC[C@@]23CNCCO3)cs1`: the Percent Effect was -4.17% in experiment [1]; 6.49% in [2]; -6% in [3]; -4.19% with Trypanosoma cruzi; 4.05% in experiment [4]; 13% in [5]. The Percent Effect in the experiment filed under Homo sapiens was 8.21%; in experiment [6], 6.84%; in experiment [7], 2.56%; in [8], -5.3%.
For `COCC(=O)N1CC[C@@H](O)[C@@H]1Cc1ccccc1`, the Percent Effect was -2.38% in [1]; 3.9% in [2]; -3.29% in experiment [3]; 1.27% with Trypanosoma cruzi; -4.45% in experiment [4]; 6.27% in [5]. For the same compound, the Percent Effect in the experiment listed under Homo sapiens is -19.5%; in experiment [6], -5.79%; in experiment [7], 0%; in experiment [8] it was -0.374%.
`Cc1cnn(CC2CN(CC(=O)N3CCc4ccccc43)CCO2)c1` (stereo not given): the Percent Effect in experiment [1] is -4.43%; in [2], 8%; in experiment [3], 4.38%; in the experiment on Trypanosoma cruzi, -0.803%; in experiment [4] it was 3.55%; in experiment [5] it was 3.48%. The Percent Effect in the experiment filed under Homo sapiens is 6.22%; in [6], 4.74%; in [7] it was -5.13%; in experiment [8], -9.1%.
Regarding `c1cnc(N2CCC3(CC2)CN(CC2CC2)c2ccccc23)nc1`, the Percent Effect in experiment [1] was -2.71%; in experiment [2], -9.09%; in [3] it was 0.418%; in the experiment on Trypanosoma cruzi, 2.81%; in experiment [4] it was -2.28%; in experiment [5] it was -0.0858%. Moreover, the Percent Effect in the experiment listed under Homo sapiens was 15%; in experiment [6], 33.8%; in [7], 20%; in experiment [8], 9.61%.
For `CCc1nnc2n1CCN(Cc1nc(-c3ccoc3)no1)C2`, the Percent Effect is -4.35% in [1]; 5.13% in experiment [2]; 5.33% in experiment [3]; 4.22% in the experiment on Trypanosoma cruzi; 1.64% in [4]; 9.47% in experiment [5]. The Percent Effect in the experiment listed under Homo sapiens is -10.4%; in [6], 12%; in experiment [7], 22.9%; in [8] it was -4.51%.
For the compound `OC(CNCCn1cccn1)c1ccc2c(c1)OCCO2` (stereo not given), the Percent Effect in [1] was -5.4%; in [2], 13.3%; in [3] it was 10.3%; in the experiment on Trypanosoma cruzi it was 1%; in experiment [4], 0%; in [5], 4.83%. Also, the Percent Effect in the experiment listed under Homo sapiens was -2.77%; in experiment [6] it was 4.74%; in [7] it was 10.3%; in experiment [8] it was -13.4%.
Turning to `COc1ccc(C2CC(=O)Nc3c2nc2n3CCCC2)cc1OC` (stereo not given), the Percent Effect in experiment [1] is -2.41%; in experiment [2], 8.11%; in experiment [3], 3.86%; in the experiment on Trypanosoma cruzi, -4.56%; in experiment [4], 0.35%; in experiment [5] it was 15.9%. For the same compound, the Percent Effect in the experiment listed under Homo sapiens was 30.7%; in experiment [6], 1.6%; in [7], 14.6%; in [8], -4.25%.
